Several values for one entry are separate records, joined by “and”; a condition that tells them apart may be missing. Equal entries are not always repeated. This is part of a sample that, as a whole, favours compounds with a hit. Of some 79,000 tested, about 15% had one in any assay. Activity calls are given as the source filed them. No stated cut-off is given here; in the data, active means growth inhibition above about 70%; inactive means the rest.
Tests used:
[1] = NCI Yeast Anticancer Drug Screen. Data for the rad50 strain (AID 155);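 further: 0% = growth of vehicle-only cultures of the same strain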; settings: S. cerevisiae rad50 strain growth inhibition, active compounds read high; at 50.0 µM unless noted
Procedure, shortened: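 Genetically altered yeast (DNA repair pathway); compound treatment; growth inhibition vs vehicle ctrl.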

[2] = NCI Yeast Anticancer Drug Screen. Data for the mec2-1 strain (AID 157); settings: S. cerevisiae mec2-1 strain, active compounds read high; at 50.0 µM unless noted
Procedure, shortened: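 Each compound was tested on mec2-1 yeast, a strain altered in DNA damage repair or cell cycle control. Growth inhibition is reported relative to vehicle.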

[3] = NCI Yeast Anticancer Drug Screen. Data for the sgs1 mgt1 strain (AID 161);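 further: 0% = growth of cultures given vehicle only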; settings: S. cerevisiae sgs1 mgt1 strain, active compounds read high; at 50.0 µM unless noted
Procedure, shortened: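 Read-out: growth inhibition vs vehicle controls. Cells: mutant yeast strain deficient in DNA damage repair.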

[4] = NCI Yeast Anticancer Drug Screen. Data for the cln2 rad14 strain (AID 165);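 further: 0% = growth equal to vehicle treated cultures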; settings: S. cerevisiae cln2 rad14 strain, active compounds read high; at 50.0 µM unless noted
Procedure, shortened: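 Test compounds were added to cln2 rad14 yeast cultures; inhibition of growth was then determined by comparison with vehicle treatment.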

[5] = NCI Yeast Anticancer Drug Screen. Data for the bub3 strain (AID 167); settings: S. cerevisiae bub3 mutant strain, active compounds read high; at 50.0 µM unless noted
Procedure, shortened: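 Yeast carrying a defined mutation is treated with each compound, and growth is compared with that of vehicle-exposed cells to give inhibition.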

[6] = NCI Yeast Anticancer Drug Screen. Data for the mlh1 rad18 strain (AID 175); settings: S. cerevisiae mlh1 rad18 strain growth inhibition, active compounds read high; at 50.0 µM unless noted
Procedure, shortened: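 Inhibition values reflect reduced growth of mutant yeast versus vehicle-treated controls following compound exposure; the mutations affect DNA damage repair.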

Measured: growth inhibition

C/C=C(/I)CBr
inactive: [1] 28.4% | [2] 1.1% | [3] 1.75% | [4] 3.05% | [5] 12.2% | [6] 21.3%

c1ccc2c(c1)ccc1c[n+]3ccccc3cc12
inactive: [1] 26.6% | [2] 23.1% | [3] 22.2% | [4] 44.5% | [5] 9.25% | [6] 61.9%

CC(=O)c1ccc(Cl)cc1Cl
inactive: [1] -12.4% | [2] -11.8% | [3] -3.7% | [4] -6.65% | [5] -13.3% | [6] -38.5%

COc1ccc(/C=C/C(=O)c2sc(Nc3ccc([N+](=O)[O-])cc3)nc2C)cc1
inactive: [1] 39.2% | [2] 7.45% | [3] 5.35% | [4] 36.8% | [5] 27.5% | [6] 46.4%

COc1ccc(Cl)cc1NC(=O)Oc1ccc(NC(C)=O)cc1
inactive: [1] 3.2% | [2] -0.6% | [3] -1.15% | [4] -1.3% | [5] 11% | [6] 4.25%

CCN(CC)CCN1CC(=O)N2CCCCN2C(=O)C1
inactive: [1] 17.2% | [2] 4.5% | [3] 14.9% | [4] 13.4% | [5] 7.85% | [6] 10.6%

O=C(/C=C/c1ccc(O)c(O)c1)OC1CC(O)(C(=O)O)CC(O)C1O (stereo unspecified) (tested in a mixture with another compound)
inactive: [1] -26.6% | [2] -13.9% | [3] -9.35% | [4] -17.1% | [5] 4% | [6] -12.3%

CCCNCCC
inactive: [1] 2.1% | [2] -5.4% | [3] 14.5% | [4] -12.4% | [5] 4.2% | [6] 1.65%

CC(C)/C(Cl)=N/OC(=O)Nc1ccc(F)c(Cl)c1
active: [3] 89.3%
inactive: [1] 37.4% | [2] 35.3% | [4] -1.3% | [5] 60.8% | [6] -36.8%

COC1CCC(OS(C)(=O)=O)C(C)O1 (stereo unspecified)
inactive: [1] 16.8% | [2] -45.9% | [3] 4.6% | [4] -2.15% | [5] -38.7% | [6] 9.85%

O=c1c2ccccc2c(=O)n2n1-c1cccc(c1)CSSCc1cccc-2c1
inactive: [1] -16.9% | [2] 2.7% | [3] -10.6% | [4] -3.45% | [5] 0.2% | [6] -12.8%

O=Nc1c(S(=O)(=O)O)cc2cc(S(=O)(=O)O)ccc2c1O
inactive: [1] 41.9% | [2] 0.55% | [3] 45.2% | [4] 22.4% | [5] 23.1% | [6] 30.4%

O=C(O)CCC(=O)c1ccc(F)cc1
inactive: [1] -20.6% | [2] -13.7% | [3] -13.6% | [4] -0.95% | [5] -22.6% | [6] -7.65%

CCOC(=O)C/C(=N\NC(=O)c1ccccc1O)C(=O)OCC
inactive: [1] 5.8% | [2] 1.95% | [3] 5.85% | [4] 0.9% | [5] 3.3% | [6] 29.9%

O=[N+]([O-])c1ccc(/C(=C\c2ccc(-c3ccccc3)o2)S(=O)(=O)c2ccccc2)o1
inactive: [1] 26.2% | [2] -17.5% | [3] -5.1% | [4] 23.6% | [5] -1.2% | [6] 2.25%

Cc1cc(C)c2c(=O)n(-c3ccccc3C)c(=S)n(-c3ccccc3C)c2n1
inactive: [1] 31.4% | [2] 8.35% | [3] 2.25% | [4] 1.95% | [5] -4.1% | [6] 24.7%

Nc1nc(-c2cc(Br)ccc2N=NN2CCCCC2)nc2ccc(Br)cc12
inactive: [2] 37.2% | [4] 46% | [5] 22.3%
active: [1] 82.2% | [3] 79.5% | [6] 70.8%

Oc1ccc2ccccc2c1/C=C/c1ccc2c(Br)cc(Br)c(O)c2n1
inactive: [1] 60.6% | [2] 41.1% | [3] 28.7% | [4] 38% | [5] 64.9% | [6] 65.3%

CC(C)C1CCC2C(CCC3C(C)(C(=O)O)CCCC23C)C1 (stereo unspecified)
inactive: [1] -2.35% | [2] 14.1% | [3] -0.85% | [4] 21% | [5] -12.8% | [6] 25.2%

O=C1c2c(O)ccc(O)c2C(=O)c2c(NCCNCCO)ccc(NCCNCCO)c21
inactive: [1] 61.9% and 31.9% | [2] 21.6% and -16.4% | [3] 54.2% and -52% | [4] -41.9% and -21.4% | [5] 9.5% and -63.3% | [6] 41% and -16.6%

CN(C)c1ccc(/C=C/C(=O)N[C@@H]2C(=O)N3[C@@H]2SC(C)(C)[C@@H]3C(=O)O)cc1
inactive: [1] -10.3% | [2] -10.8% | [3] -11.9% | [4] 6.35% | [5] -12.8% | [6] 12.8%

CC(C)=CCCC(C)CCOc1cccc(C)c1 (stereo unspecified)
inactive: [1] 3.65% | [2] 8.3% | [3] -6.95% | [4] -37.5% | [5] 11.6% | [6] 1.2%

c1ccc2cnncc2c1
inactive: [1] 0.35% | [2] -0.55% | [3] -11.8% | [4] 4.35% | [5] 11.7% | [6] 0.25%

O=c1[nH]cnc2c1ccc1[nH]ncc12
inactive: [1] 9.45% | [2] 0.2% | [3] -3.35% | [4] -42.2% | [5] -1.05% | [6] 5.4%

C[Si](C)(C)Cn1cccc1
inactive: [1] -7.5% | [2] 8.9% | [3] 5% | [4] -37.6% | [5] -1.15% | [6] -8.85%

CCCCCCOS(=O)(=O)c1ccc(C)cc1
inactive: [1] 23.1% | [2] -9.95% | [3] -2.1% | [4] 16.6% | [5] 6.7% | [6] 22.4%

CSc1ccc(Cl)cc1
inactive: [1] 6% | [2] -4.55% | [3] 1.7% | [4] 16.9% | [5] -1.2% | [6] 16.1%

Nc1ccccc1S(=O)(=O)Nc1c(N)nc(SCC(=O)O)[nH]c1=O
inactive: [1] -15.4% | [2] -21.9% | [3] -10% | [4] -4.2% | [5] -12.9% | [6] 0.65%

N#C/C(=C\C1CCCCC1Cl)C1CCC([N+](=O)[O-])CC1 (stereo unspecified)
inactive: [1] 12.6% | [2] 5.15% | [3] 17.2% | [4] -8.35% | [5] 32.8% | [6] 18.1%

O=C(NC1(Sc2ccccc2)CC1)c1ccc(Cl)cc1
inactive: [1] 17.8% | [2] 6.8% | [3] 8.9% | [4] 20.6% | [5] 13.8% | [6] 18.9%

NC(=O)CCCCCCCCC(N)=O
inactive: [1] 10.7% | [2] 4.95% | [3] 9.65% | [4] -4.75% | [5] -1.4% | [6] 31.1%

CC1=CP(=O)(c2ccccc2)CC1 (stereo unspecified) (tested in a mixture with another compound)
inactive: [1] -12.2% | [2] -9.2% | [3] 6.2% | [4] -9.85% | [5] -10.4% | [6] 1.2%

O=C(NCCCl)c1ccc(Cl)c(Cl)c1
inactive: [1] 2.8% | [2] 0.25% | [3] 4.95% | [4] -20.9% | [5] 12.8% | [6] 3.7%

CN(C)/C=N/NC(=O)/C(C#N)=C/N(C)C
inactive: [1] -26.1% | [2] 2.3% | [3] -8.15% | [4] -24.8% | [5] -45.1% | [6] -42.9%

COCCCC(=O)CNC(C)C
inactive: [1] -5.05% | [2] -42.1% | [3] -8.75% | [4] -15.4% | [5] -21.1% | [6] -14.4%

ClCCOCCOc1ccc(C2CCCCC2)cc1
inactive: [1] 12.9% and -1.65% | [2] 11.9% and -0.75% | [3] 56% and -3.65% | [4] 24.1% and -10.8% | [5] 28.2% and 31.4% | [6] 13.8% and 9.05%

C#CC(C)(O)CCC(C)C (stereo unspecified)
inactive: [1] -10% | [2] -16.1% | [3] -3.3% | [4] 14.5% | [5] 10.8% | [6] -16.9%

CNC(=O)Nc1c(C)cccc1C
inactive: [1] 0.05% | [2] 6.1% | [3] -0.2% | [4] -26.2% | [5] 0.05% | [6] 4.05%

CCCn1c(C)nc2c([N+](=O)[O-])cc(C)cc21
inactive: [1] -4.2% | [2] -14.8% | [3] -12.9% | [4] -34.2% | [5] 13.4% | [6] -4.8%

CC(=O)OCc1c(COC(C)=O)c(-c2ccc(Cl)cc2)n2c1CCC2
inactive: [1] 34% | [2] 16.6% | [3] 19.3% | [4] -18.1% | [5] 9.6% | [6] 23.9%

CCCCOC(=O)C1CN2C=CC=NC2=NC1(C(F)(F)F)C(F)(F)F (stereo unspecified)
inactive: [1] -16.1% | [2] 27% | [3] 6.6% | [4] 0.95% | [5] 3.35% | [6] -43.1%
